{
  "source": "PubChem BioAssay AID1321",
  "about": "(The Scripps Research Institute Molecular Screening Center, 2008)",
  "note": "About 2,600 (1.2%) of roughly 220,000 compounds were called active. The sample holds actives, similar compounds and a random draw of the others, so the mix is not that of the screen.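 How the source made its calls: active means activation above the mean of all tested compounds plus 3 SD, set per screening run (cut at about 8.8% in these data); inactive means the rest.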",
  "data": [
    {"biological_target": "Wee1-like protein kinase (Homo sapiens) (UniProt P30291)", "test": "compounds stabilizing Wee1-luciferase fusion – cell-based, HeLa, Wee1K328M-luciferase, luminescence, primary screen (AID 1321);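 further: cells exposed to compound for 20 h before luminescence read; 0% = DMSO alone and 100% = MG132 at 30 µM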", "settings": "HeLa Luc-Wee1K328M stability, at 5 µM, hits give high values, 100% = proteasome inhibitor MG132 effect", "values": [
      {"smiles": "N#CCc1ccc(OC(=O)c2cccnc2)cc1", "reporter increase": "-2.7% (inactive)"},
      {"smiles": "Cc1ccc(S/C(=N\\S(=O)(=O)c2ccc(Cl)cc2)c2ccccc2)cc1", "reporter increase": "0.58% (inactive)"},
      {"smiles": "CC(=O)Nc1ccc(-c2csc(NC=C3C(=O)OC(C)(C)OC3=O)n2)cc1", "reporter increase": "0.77% (inactive)"},
      {"smiles": "CN(C)c1ccnc(Nc2ccc(F)cc2)c1C#N", "reporter increase": "4.88% (inactive)"},
      {"smiles": "O=S(=O)(NCc1ccccn1)c1ccc(Br)s1", "reporter increase": "9.46% (active)"},
      {"smiles": "NC(=O)c1ccc(-c2csnn2)cc1", "reporter increase": "-2.32% (inactive)"},
      {"smiles": "COc1cc2nc(Cl)nc(NCCO)c2cc1OC", "reporter increase": "-0.52% (inactive)"},
      {"smiles": "CN(CC(O)COc1ccc(S(=O)(=O)N2CCOCC2)cc1Cl)C1CCCCC1", "note": "(stereo unspecified)", "reporter increase": "-3.05% (inactive)"},
      {"smiles": "O=C(Nc1nc2ccccc2s1)c1ccc2c(c1)OCO2", "reporter increase": "-1.51% (inactive)"},
      {"smiles": "O=C(Cc1ccc(F)cc1)NC1CCCC1", "reporter increase": "-1.42% (inactive)"},
      {"smiles": "COC(=O)c1c(C)oc(C)c1S(=O)(=O)Nc1ccc(C(C)C)cc1", "reporter increase": "-0.82% (inactive)"},
      {"smiles": "Nc1ccc(C(=O)NCc2ccccc2)cc1", "reporter increase": "2.22% (inactive)"},
      {"smiles": "CC(C)c1csc(CN2CCC(CO)(Cc3ccccc3)CC2)n1", "reporter increase": "11.4% (active)"},
      {"smiles": "Cn1nnnc1SCC(=O)N1CCN(Cc2ccccc2)CC1", "reporter increase": "1.62% (inactive)"},
      {"smiles": "COc1ccc(N=Nc2ccc(O)c(P(=O)(c3ccccc3)c3ccccc3)c2)cc1", "reporter increase": "2.24% (inactive)"},
      {"smiles": "COc1ccc(CN2C(=O)C(C)S/C2=N/N=C/c2ccco2)cc1", "note": "(stereo unspecified)", "reporter increase": "5.4% (inactive)"},
      {"smiles": "O=C(O)CCCCc1nc2ccccc2s1", "reporter increase": "1.81% (inactive)"},
      {"smiles": "COc1ccc(CCN2C(=O)CC(N3CCC(C(N)=O)CC3)C2=O)cc1OC", "note": "(stereo unspecified)", "reporter increase": "-3% (inactive)"},
      {"smiles": "Nc1[nH][nH]c(=O)c1N=Nc1ccc2c(c1)OCO2", "reporter increase": "9.03% (active)"},
      {"smiles": "COCC(C)OC(=O)c1c(N)n(CCCN2CCOCC2)c2nc3ccccc3nc12", "note": "(stereo unspecified)", "reporter increase": "-0.94% (inactive)"},
      {"smiles": "CCOC(=O)C(=O)C1C(=O)Nc2ccccc21", "note": "(stereo unspecified)", "reporter increase": "-1.16% (inactive)"},
      {"smiles": "Cc1cc(C)cc(NS(=O)(=O)c2ccc(F)cc2)c1", "reporter increase": "-2.79% (inactive)"},
      {"smiles": "Cc1ccc(Cl)c(OCC(=O)NN2CCN(C)CC2)c1", "reporter increase": "-4.89% (inactive)"},
      {"smiles": "COC(=O)c1ccc(S(=O)(=O)N(CCO)Cc2ccccc2)n1C", "reporter increase": "0.33% (inactive)"},
      {"smiles": "COc1ccc(Cl)cc1NC(=O)CCN1CCOCC1", "reporter increase": "-3.24% (inactive)"},
      {"smiles": "Cc1ccc(NC(=O)CSCC(=O)NC2CCCCC2)cc1", "reporter increase": "0.26% (inactive)"},
      {"smiles": "Cc1ccc(F)cc1NC(=O)N1CCCN(c2ccc(C(F)(F)F)cn2)CC1", "reporter increase": "-2.91% (inactive)"},
      {"smiles": "Cc1ccc(S(=O)(=O)/N=C(/Nc2ccccn2)c2ccc(Cl)cc2)cc1", "reporter increase": "11.1% (active)"},
      {"smiles": "COc1ccc(CCN2C(=O)N(c3ccc(OC)cc3)C(=O)C2CC(=O)Nc2ccc(OC)cc2)cc1", "note": "(stereo unspecified)", "reporter increase": "-1.78% (inactive)"},
      {"smiles": "Cc1cc(C)c2nc(NC(=O)C3CCCO3)sc2c1", "note": "(stereo unspecified)", "reporter increase": "9.43% (active)"},
      {"smiles": "Cc1ccc(/C=N/NC(=O)CSc2ccccn2)o1", "reporter increase": "3.47% (inactive)"},
      {"smiles": "CCCC(=O)Nc1nc2ccc(NC(=O)c3c(F)c(F)c(OC)c(F)c3F)cc2s1", "reporter increase": "10.8% (active)"},
      {"smiles": "COc1cccc(-c2nnc(SCCOc3ccc4c(C)cc(=O)oc4c3)o2)c1", "reporter increase": "9.51% (active)"},
      {"smiles": "CC1CC(=O)Nc2ccccc2N1S(=O)(=O)c1cccs1", "note": "(stereo unspecified)", "reporter increase": "4.07% (inactive)"},
      {"smiles": "Cc1ccc2nc3n(c(=O)c2c1)CCC3", "reporter increase": "12.8% (active)"},
      {"smiles": "CCOC(=O)c1cc(NC(=O)c2cccnc2)cc(C(=O)OCC)c1", "reporter increase": "-1.21% (inactive)"},
      {"smiles": "Clc1ccc(CSc2nnc3c(n2)[nH]c2ccccc23)cc1", "reporter increase": "4.2% (inactive)"},
      {"smiles": "COCCn1c(=O)[nH]c(=O)c2cc(C(=O)c3cc(OC)ccc3O)cnc21", "reporter increase": "0.11% (inactive)"},
      {"smiles": "COc1ccc(CCNS(=O)(=O)c2cccc3cccnc23)cc1OC", "reporter increase": "-3.35% (inactive)"},
      {"smiles": "COc1cc(CC(=O)N/N=C/c2ccccc2)c([N+](=O)[O-])cc1OC", "reporter increase": "10.2% (active)"},
      {"smiles": "S=c1nc2ccccc2c2nc(-c3cccnc3)[nH]n12", "reporter increase": "1.58% (inactive)"},
      {"smiles": "O=S(=O)(NCc1cccnc1)c1ccc(Br)s1", "reporter increase": "3.49% (inactive)"},
      {"smiles": "Cc1ccsc1C(C(=O)NC1CCCCC1)N(C(=O)Cc1cccs1)C1CC1", "note": "(stereo unspecified)", "reporter increase": "-1.86% (inactive)"},
      {"smiles": "CC(NS(=O)(=O)c1ccccc1)c1n[nH]c(=S)n1-c1ccccc1", "note": "(stereo unspecified)", "reporter increase": "0.56% (inactive)"},
      {"smiles": "NS(=O)(=O)c1ccc(CNC(=O)c2cnccn2)cc1", "reporter increase": "3.73% (inactive)"},
      {"smiles": "COc1cccc(OCC(=O)Nc2ccccc2C(N)=O)c1", "reporter increase": "0.36% (inactive)"},
      {"smiles": "CCn1c(SCC(=O)N/N=C/c2ccccc2OCC(=O)O)nnc1-c1ccc(C(C)(C)C)cc1", "reporter increase": "0.66% (inactive)"},
      {"smiles": "Cn1c(NN)nc2sc3c(c2c1=O)CCC3", "reporter increase": "11.1% (active)"},
      {"smiles": "Cn1nc(C(F)(F)F)cc1C(=O)O", "reporter increase": "-1.44% (inactive)"},
      {"smiles": "Cc1c(Br)c([N+](=O)[O-])nn1CC(=O)N1CCN(Cc2ccccc2)CC1", "reporter increase": "9.26% (active)"},
      {"smiles": "CCC1(C)Cc2c(sc3nc(SC)[nH]c(=O)c23)CO1", "note": "(stereo unspecified)", "reporter increase": "-2.99% (inactive)"}
    ]}
  ]
}
